Results published in the supplement of paper PMC10849652.
The full data set covers some 7,900 targets. This sample favours those with a hit. About 0.6% of all pairs of compound and target were hits. Values without a mark were called inactive.

Experiments:
Assay in all cases: log2 fold change, soluble protein after heating vs DMSO (PISA); higher = thermal stabilisation; K562 cells, 10 uM, 30 min; active = over 0.2 and 3.5 SD of the protein, either way, in both replicates (recomputed)
[1] = compound: COC1=CC=C(C=C1)CN2C=CC3=C2C=C(C=C3)C(=O)NO
Outline: (§1)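 Values are thermal stability changes relative to control samples and are taken from duplicates. They are stated as log2 fold changes. Before quantification by TMTpro 16plex LC-MS/MS with equalised channel sums, K562 cells at 2×10^6 cells/mL were treated with 10 μM compound for 30 min, heated in aliquots for 3 min across 48°C-58°C, pooled, extracted in PBS with 0.5% NP-40 at 4°C, and centrifuged at 21,000xg for 90 min to give the soluble supernatant.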

filanesib = compound: CON(C)C(=O)N1N=C(c2cc(F)ccc2F)S[C@@]1(CCCN)c1ccccc1 [filanesib]
Outline: as §1

zotarolimus = compound: CO[C@H]1C[C@@H]2CC[C@@H](C)[C@@](O)(O2)C(=O)C(=O)N2CCCC[C@H]2C(=O)O[C@H]([C@H](C)C[C@@H]2CC[C@H](n3cnnn3)[C@H](OC)C2)CC(=O)[C@H](C)/C=C(\C)[C@@H](O)[C@@H](OC)C(=O)[C@H](C)C[C@H](C)/C=C/C=C/C=C/1C [zotarolimus]
Outline: as §1

idasanutlin = compound: COc1cc(C(=O)O)ccc1NC(=O)[C@@H]1N[C@@H](CC(C)(C)C)[C@](C#N)(c2ccc(Cl)cc2F)[C@H]1c1cccc(Cl)c1F [idasanutlin]
Outline: as §1

alisertib = compound: COc1cc(Nc2ncc3c(n2)-c2ccc(Cl)cc2C(c2c(F)cccc2OC)=NC3)ccc1C(=O)O [alisertib]
Outline: as §1

[2] = compound: COc1cc2nc(-c3cc(F)ccc3O)nc(N[C@@H]3CNC[C@H]3C(C)(C)O)c2cc1OC
Outline: as §1

gefitinib = compound: COc1cc2ncnc(Nc3ccc(F)c(Cl)c3)c2cc1OCCCN1CCOCC1 [gefitinib]
Outline: as §1

[3] = compound: COc1cccc2cc(-c3nc([C@H]4CC[C@H](C(=O)O)CC4)n4ncnc(N)c34)[nH]c12
Outline: as §1

lapatinib = compound: CS(=O)(=O)CCNCc1ccc(-c2ccc3ncnc(Nc4ccc(OCc5cccc(F)c5)c(Cl)c4)c3c2)o1 [lapatinib]
Outline: as §1

pictilisib = compound: CS(=O)(=O)N1CCN(Cc2cc3nc(-c4cccc5[nH]ncc45)nc(N4CCOCC4)c3s2)CC1 [pictilisib]
Outline: as §1

[4] = compound: CS(=O)(=O)c1ccc(-c2cnc(N)c(C(=O)Nc3ccccc3)n2)cc1
Outline: as §1

crizotinib = compound: C[C@@H](Oc1cc(-c2cnn(C3CCNCC3)c2)cnc1N)c1c(Cl)ccc(F)c1Cl [crizotinib]
Outline: as §1

[5] = compound: C[C@@H]1COCCN1C2=NC(=NC(=C2)C3(CC3)S(=O)(=O)C)C4=C5C=CNC5=CC=C4
Outline: as §1

[6] = compound: C[C@H](C1=CC=C(C=C1)C(=O)NC2=C3C=CNC3=NC=C2)N
Outline: as §1

duvelisib = compound: C[C@H](Nc1ncnc2nc[nH]c12)c1cc2cccc(Cl)c2c(=O)n1-c1ccccc1 [duvelisib]
Outline: as §1

gandotinib = compound: Cc1cc(Nc2cc(CN3CCOCC3)c3nc(C)c(Cc4ccc(Cl)cc4F)n3n2)n[nH]1 [gandotinib]
Outline: as §1

tozasertib = compound: Cc1cc(Nc2cc(N3CCN(C)CC3)nc(Sc3ccc(NC(=O)C4CC4)cc3)n2)n[nH]1 [tozasertib]
Outline: as §1

[7] = compound: Cc1cc(SCc2sc(-c3ccc(C(F)(F)F)cc3)nc2C)ccc1OCC(=O)O
Outline: as §1

doramapimod = compound: Cc1ccc(-n2nc(C(C)(C)C)cc2NC(=O)Nc2ccc(OCCN3CCOCC3)c3ccccc23)cc1 [doramapimod]
Outline: as §1

ispinesib = compound: Cc1ccc(C(=O)N(CCCN)[C@@H](c2nc3cc(Cl)ccc3c(=O)n2Cc2ccccc2)C(C)C)cc1 [ispinesib]
Outline: as §1

UniProt Q9BQB6, sequence (Q9BQB6 whole entry, looked up): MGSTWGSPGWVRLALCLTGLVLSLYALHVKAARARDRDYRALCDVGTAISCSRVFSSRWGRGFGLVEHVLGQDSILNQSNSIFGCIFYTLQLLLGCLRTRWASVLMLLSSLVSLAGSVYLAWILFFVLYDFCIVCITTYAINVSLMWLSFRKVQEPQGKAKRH
UniProt Q9UHP3, sequence (Q9UHP3 whole entry, looked up): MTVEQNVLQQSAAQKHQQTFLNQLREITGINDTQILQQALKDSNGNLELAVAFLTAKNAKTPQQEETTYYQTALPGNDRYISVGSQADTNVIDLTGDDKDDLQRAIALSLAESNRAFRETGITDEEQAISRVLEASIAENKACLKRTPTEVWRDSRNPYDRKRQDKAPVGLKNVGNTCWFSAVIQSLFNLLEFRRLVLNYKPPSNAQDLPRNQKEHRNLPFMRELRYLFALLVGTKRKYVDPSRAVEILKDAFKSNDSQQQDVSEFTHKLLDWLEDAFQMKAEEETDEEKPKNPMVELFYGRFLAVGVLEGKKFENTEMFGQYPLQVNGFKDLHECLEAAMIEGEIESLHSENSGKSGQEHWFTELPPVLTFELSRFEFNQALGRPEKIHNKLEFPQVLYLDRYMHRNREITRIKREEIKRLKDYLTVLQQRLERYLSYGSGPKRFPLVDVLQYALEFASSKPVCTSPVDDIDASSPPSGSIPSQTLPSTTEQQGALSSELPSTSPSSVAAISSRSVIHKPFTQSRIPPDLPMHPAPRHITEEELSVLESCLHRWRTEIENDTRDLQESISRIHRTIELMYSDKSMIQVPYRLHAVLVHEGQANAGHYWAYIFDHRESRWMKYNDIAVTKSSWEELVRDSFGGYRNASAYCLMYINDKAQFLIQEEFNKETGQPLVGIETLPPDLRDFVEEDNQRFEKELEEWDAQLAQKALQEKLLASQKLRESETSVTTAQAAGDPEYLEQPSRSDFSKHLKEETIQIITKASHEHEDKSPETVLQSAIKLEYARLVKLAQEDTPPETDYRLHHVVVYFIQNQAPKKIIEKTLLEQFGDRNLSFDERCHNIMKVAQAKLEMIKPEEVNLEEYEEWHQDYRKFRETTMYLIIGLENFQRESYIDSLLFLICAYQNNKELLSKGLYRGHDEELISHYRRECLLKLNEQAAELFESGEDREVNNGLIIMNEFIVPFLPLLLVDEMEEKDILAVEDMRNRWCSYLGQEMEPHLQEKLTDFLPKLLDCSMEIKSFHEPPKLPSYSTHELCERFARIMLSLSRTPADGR
UniProt Q6PID6, sequence (Q6PID6 whole entry, looked up): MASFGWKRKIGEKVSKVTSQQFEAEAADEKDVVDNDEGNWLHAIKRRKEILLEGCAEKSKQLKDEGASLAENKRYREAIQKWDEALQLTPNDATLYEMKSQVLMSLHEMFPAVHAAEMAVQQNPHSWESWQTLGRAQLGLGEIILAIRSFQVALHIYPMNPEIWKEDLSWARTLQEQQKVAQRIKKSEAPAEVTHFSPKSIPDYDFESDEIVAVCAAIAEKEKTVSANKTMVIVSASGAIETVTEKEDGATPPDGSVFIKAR
UniProt Q9Y5Z9, sequence (Q9Y5Z9 whole entry, looked up): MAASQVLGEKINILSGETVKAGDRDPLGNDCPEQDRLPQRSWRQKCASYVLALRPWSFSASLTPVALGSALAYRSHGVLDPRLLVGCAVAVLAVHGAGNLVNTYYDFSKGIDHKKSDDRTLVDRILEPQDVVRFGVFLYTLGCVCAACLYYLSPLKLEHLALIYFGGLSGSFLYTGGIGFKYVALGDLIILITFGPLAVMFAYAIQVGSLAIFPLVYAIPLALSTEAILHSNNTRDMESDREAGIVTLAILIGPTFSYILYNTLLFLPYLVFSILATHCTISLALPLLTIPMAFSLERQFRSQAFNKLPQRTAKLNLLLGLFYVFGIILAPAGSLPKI
UniProt Q5TAX3, sequence (Q5TAX3 whole entry, looked up): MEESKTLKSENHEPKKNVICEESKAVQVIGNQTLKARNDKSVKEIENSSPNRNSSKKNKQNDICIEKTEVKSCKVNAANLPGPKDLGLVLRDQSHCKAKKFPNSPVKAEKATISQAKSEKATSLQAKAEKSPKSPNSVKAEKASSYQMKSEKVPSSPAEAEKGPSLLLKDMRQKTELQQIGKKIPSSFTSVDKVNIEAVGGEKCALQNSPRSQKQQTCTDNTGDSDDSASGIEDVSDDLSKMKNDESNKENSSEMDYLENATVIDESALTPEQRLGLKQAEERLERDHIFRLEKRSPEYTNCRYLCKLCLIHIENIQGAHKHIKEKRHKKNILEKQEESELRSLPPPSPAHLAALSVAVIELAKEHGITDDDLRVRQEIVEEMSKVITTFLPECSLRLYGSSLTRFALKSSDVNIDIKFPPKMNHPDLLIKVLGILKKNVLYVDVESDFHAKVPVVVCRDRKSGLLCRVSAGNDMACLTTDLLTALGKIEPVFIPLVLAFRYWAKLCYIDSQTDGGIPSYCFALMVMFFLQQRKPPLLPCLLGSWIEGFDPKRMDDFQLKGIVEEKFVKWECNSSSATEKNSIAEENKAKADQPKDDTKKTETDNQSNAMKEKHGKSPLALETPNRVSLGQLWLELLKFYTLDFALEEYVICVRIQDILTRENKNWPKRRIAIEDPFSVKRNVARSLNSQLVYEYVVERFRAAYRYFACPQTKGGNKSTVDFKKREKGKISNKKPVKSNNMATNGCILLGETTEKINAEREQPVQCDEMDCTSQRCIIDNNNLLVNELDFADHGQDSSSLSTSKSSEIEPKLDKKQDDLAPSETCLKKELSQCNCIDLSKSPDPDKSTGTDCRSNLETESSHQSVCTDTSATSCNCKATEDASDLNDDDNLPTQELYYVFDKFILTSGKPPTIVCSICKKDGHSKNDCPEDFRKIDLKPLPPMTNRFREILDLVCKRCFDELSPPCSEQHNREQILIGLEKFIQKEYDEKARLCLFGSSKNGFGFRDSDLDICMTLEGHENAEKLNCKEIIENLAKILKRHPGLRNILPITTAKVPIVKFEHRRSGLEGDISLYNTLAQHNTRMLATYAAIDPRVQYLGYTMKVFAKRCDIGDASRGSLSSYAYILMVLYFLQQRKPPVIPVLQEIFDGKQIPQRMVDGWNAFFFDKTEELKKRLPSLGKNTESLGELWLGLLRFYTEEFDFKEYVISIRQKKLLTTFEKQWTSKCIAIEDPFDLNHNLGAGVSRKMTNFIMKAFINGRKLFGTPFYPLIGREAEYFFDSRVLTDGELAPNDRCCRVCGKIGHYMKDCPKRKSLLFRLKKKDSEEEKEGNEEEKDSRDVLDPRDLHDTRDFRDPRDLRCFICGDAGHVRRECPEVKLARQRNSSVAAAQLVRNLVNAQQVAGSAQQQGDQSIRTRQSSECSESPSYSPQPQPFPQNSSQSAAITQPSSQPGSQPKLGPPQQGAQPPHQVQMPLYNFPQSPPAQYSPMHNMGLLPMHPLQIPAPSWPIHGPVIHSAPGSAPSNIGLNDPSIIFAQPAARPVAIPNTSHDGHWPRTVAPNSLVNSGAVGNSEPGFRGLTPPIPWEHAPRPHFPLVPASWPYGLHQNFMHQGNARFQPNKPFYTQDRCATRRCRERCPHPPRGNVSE
UniProt Q9UL33, sequence (Q9UL33 whole entry, looked up): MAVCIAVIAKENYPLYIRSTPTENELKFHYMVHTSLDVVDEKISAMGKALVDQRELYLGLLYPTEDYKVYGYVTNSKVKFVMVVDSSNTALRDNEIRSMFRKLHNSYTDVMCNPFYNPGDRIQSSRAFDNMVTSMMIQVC
UniProt P18887, sequence (P18887 whole entry, looked up): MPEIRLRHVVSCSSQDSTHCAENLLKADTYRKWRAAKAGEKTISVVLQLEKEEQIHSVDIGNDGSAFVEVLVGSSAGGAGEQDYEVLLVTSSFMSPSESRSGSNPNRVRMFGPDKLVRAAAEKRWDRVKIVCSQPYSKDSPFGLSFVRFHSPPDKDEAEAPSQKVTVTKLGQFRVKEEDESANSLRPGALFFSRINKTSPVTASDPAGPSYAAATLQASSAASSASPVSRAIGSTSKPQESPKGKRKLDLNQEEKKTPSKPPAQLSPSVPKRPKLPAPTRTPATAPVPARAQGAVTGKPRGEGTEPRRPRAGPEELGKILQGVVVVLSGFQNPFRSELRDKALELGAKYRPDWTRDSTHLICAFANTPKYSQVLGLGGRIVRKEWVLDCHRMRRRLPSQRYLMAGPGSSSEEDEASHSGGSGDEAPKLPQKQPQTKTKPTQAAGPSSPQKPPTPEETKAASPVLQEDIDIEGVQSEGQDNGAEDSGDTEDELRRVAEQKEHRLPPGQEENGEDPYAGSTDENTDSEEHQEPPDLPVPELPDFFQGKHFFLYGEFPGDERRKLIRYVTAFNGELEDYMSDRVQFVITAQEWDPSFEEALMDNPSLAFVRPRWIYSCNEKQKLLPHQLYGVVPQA
UniProt Q9H4I3, sequence (Q9H4I3 whole entry, looked up): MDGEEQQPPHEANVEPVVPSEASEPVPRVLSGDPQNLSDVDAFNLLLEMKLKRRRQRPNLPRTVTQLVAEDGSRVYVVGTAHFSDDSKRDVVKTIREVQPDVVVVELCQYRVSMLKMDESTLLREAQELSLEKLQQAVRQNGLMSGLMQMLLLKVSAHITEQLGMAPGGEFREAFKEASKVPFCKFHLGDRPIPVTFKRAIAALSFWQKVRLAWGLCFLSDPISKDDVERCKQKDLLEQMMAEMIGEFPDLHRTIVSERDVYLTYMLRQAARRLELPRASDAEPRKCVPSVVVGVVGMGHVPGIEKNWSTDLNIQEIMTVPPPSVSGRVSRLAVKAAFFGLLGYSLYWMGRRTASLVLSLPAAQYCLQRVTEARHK
UniProt Q5BJH2, sequence (Q5BJH2 whole entry, looked up): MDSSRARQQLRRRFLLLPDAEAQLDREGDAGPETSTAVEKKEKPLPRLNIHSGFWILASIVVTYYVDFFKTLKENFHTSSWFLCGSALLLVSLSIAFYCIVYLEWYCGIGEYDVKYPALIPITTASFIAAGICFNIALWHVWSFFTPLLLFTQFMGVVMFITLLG

Target	log2 fold change [1]	log2 fold change (filanesib)	log2 fold change (zotarolimus)	log2 fold change (idasanutlin)	log2 fold change (alisertib)	log2 fold change [2]	log2 fold change (gefitinib)	log2 fold change [3]	log2 fold change (lapatinib)	log2 fold change (pictilisib)	log2 fold change [4]	log2 fold change (crizotinib)	log2 fold change [5]	log2 fold change [6]	log2 fold change (duvelisib)	log2 fold change (gandotinib)	log2 fold change (tozasertib)	log2 fold change [7]	log2 fold change (doramapimod)	log2 fold change (ispinesib)
USP3 (UniProt Q9Y6I4)	0.131	-0.246	0.009	-0.039	0.085	-0.201	-0.007	-0.014	0.053	0.027	0.065	-0.131	0.043	-0.26	-0.008	-0.246	-0.003	0.155	-0.023	-0.04
XRCC1 (UniProt P18887)	-0.129	0.088	-0.018	-0.045	–	–	–	–	–	-0.065	0	0.093	0.087	0.049	0.133	-0.019	-0.235	-0.132	-0.101	0.062
TUT4 (UniProt Q5TAX3)	-0.265	0.092	-0.237	–	-0.02	0.158	0.051	-0.025	0.021	0.009	0.069	0.075	-0.286	0.095	0.166	0.024	0.044	0.195	-0.003	-0.124
TMEM128 (UniProt Q5BJH2)	-0.065	0.152	-0.181	0.035	–	0.025	0.076	–	-0.068	–	0.001	0.234	-0.062	0.025	-0.009	–	0.06	0.016	-0.138	0.021
USP25 isoform 3 (UniProt Q9UHP3)	-0.011	0.037	0.014	-0.039	0.027	0.004	0.032	0.022	0.001	0.018	0.042	-0.003	-0.017	-0.062	0.05	-0.024	0.036	0.021	0.007	-0.025
VKORC1 (UniProt Q9BQB6)	0.079	-0.077	0.022	-0.089	0.016	-0.019	-0.05	-0.144	-0.06	-0.021	0.012	0.494 (active)	–	-0.032	0.153	-0.116	-0.027	0.106	0.033	-0.108
UTP3 (UniProt Q9NQZ2)	-0.058	0.368	0.125	0.26	-0.09	-0.074	–	-0.067	0.204	-0.06	0.015	0.061	-0.494	0.363	-0.133	0.17	0.017	-0.04	0.099	-0.144
TTC33 (UniProt Q6PID6)	0.094	0.031	-0.113	-0.039	0.071	0.082	–	0.086	-0.15	-0.093	0.056	-0.399	-0.113	0.146	0.002	-0.192	–	-0.06	-0.15	-0.095
TUBA4A (UniProt P68366)	0.032	-0.108	0.044	-0.108	-0.027	-0.043	0.019	0.071	0.04	0.04	0.004	-0.11	0.099	-0.054	0.329	0.014	-0.068	0.208	0.008	0.009
TRAPPC2L (UniProt Q9UL33)	-0.102	-0.05	0.098	-0.026	-0.029	0.03	0	-0.062	0.088	-0.018	0.009	-0.035	0.054	0.035	0.026	-0.023	0.015	0.001	-0.143	0.119
TRABD (UniProt Q9H4I3)	0.001	0.051	0.11	0.167	-0.109	0.198	0.149	-0.006	0.081	0.15	-0.041	0.174	0.097	-0.062	–	0.059	0.009	–	0.025	0.597 (active)
UBIAD1 (UniProt Q9Y5Z9)	-0.063	-0.038	-0.246	-0.039	-0.054	-0.008	0.077	0.013	0.082	0.103	0.107	0.024	–	0.001	0.021	0.069	-0.019	0.004	-0.1	-0.117
